# 3T3 cytotox: Cytotoxic Profiling in NIH 3T3 Cell Line of Diverse Libraries Using Quantitative High-Throughput Screening; NIH 3T3 viability, CellTiter-Glo ATP luminescence, 48-72 h; Potency, µM (doses to about 96.7 µM), without a hit: at the top dose activity change, negative = cytotoxicity, usual class: inhibitors; 94,000 tested, 4.3% active; AID 1345082, 2018; also: nearly all actives have a fitted effect of over 55% in size
#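 Viability of NIH 3T3 cells after 48 or 72 hr compound treatment at 37 °C was assessed by CellTiter-Glo, with luminescence imaged following a 10 min room-temperature step.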
# Luciferase inh: Firefly luciferase inhibition profiling of diverse chemical library using quantitative high-throughput screening | purified P. pyralis luciferase, luminescence, biochemical | Potency, µM (titrated, usually from 115 µM), hits mostly inhibitors | 76,000 tested, 2.5% active | Luciferin 4-monooxygenase (Photinus pyralis), P08659; also: nearly all actives have a fitted effect of over 65% in size
# Target sequence (P08659 whole entry, looked up): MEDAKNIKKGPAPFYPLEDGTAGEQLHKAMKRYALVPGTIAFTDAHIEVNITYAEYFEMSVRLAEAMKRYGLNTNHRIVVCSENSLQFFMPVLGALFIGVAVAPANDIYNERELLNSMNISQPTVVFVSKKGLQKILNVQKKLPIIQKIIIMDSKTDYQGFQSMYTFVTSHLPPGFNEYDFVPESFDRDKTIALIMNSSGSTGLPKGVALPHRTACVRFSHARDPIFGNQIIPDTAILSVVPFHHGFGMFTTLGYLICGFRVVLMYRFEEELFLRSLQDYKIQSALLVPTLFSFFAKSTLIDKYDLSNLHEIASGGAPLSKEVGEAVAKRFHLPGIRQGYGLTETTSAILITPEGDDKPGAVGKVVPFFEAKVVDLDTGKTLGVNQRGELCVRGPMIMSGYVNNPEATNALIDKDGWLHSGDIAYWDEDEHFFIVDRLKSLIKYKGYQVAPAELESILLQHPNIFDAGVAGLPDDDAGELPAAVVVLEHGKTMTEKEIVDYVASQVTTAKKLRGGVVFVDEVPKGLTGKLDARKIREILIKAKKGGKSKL
#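 Cell-free enzyme assay, 10nM P. pyralis luciferase, luciferin and ATP each at 10uM. Inhibition profiled over a 6-point titration, read as luminescence.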
# hNpr1 antagonist: Natriuretic polypeptide receptor (hNpr1) antagonism - Primary qHTS; Atrial natriuretic peptide receptor 1 (Homo sapiens), P16066; HEK293 hNpr1 GloSensor cGMP, ANP-stimulated luminescence; Potency, µM (top dose mostly 46.3 µM), inactives show at the top dose activity change, negative = inhibition, most hits filed as inhibitors; 76,000 tested, 1.6% active; AID 1347048, 2019; calls by dose curve; also: nearly all actives have a fitted effect of over 60% in size
#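 Compound pre-incubated 30 min at room temperature on GloSensor-loaded HEK293 cells stably carrying hNpr1 and the pGS-40F cGMP biosensor. Stimulation uses hNppA at 0.1 nM final; luminescence is taken at baseline and 20 min post-agonist.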
# HEK293 tox: Cytotoxic Profiling in HEK 293 Cell Line of Diverse Libraries Using Quantitative High-Throughput Screening; HEK 293 viability, ATP luminescence (CellTiter-Glo), 48-72 h; Potency, µM (doses to about 115 µM), inactives show at the highest dose activity change, negative = cytotoxicity, hits mostly inhibitors; 94,000 tested, 6.6% active; also: nearly all actives have a fitted effect of over 60% in size
#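 Read-out: CellTiter-Glo ATP luminescence. Cells: HEK 293, 250 cells/well. Exposure: 48 or 72 hr, 37 degree Celsius.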
# GPT2 inhibitor: Primary qHTS assay for inhibitors of Glutamate pyruvate transaminase 2 (GPT2). Recombinant GPT2, coupled pyruvate oxidase/HRP Amplex Red fluorescence. 100,000 tested, 0.25% active. AID 1671188, 2021. Potency, µM (titrated, usually from 57.7 µM), without a hit: at the top dose activity change, negative = inhibition, most hits filed as inhibitors; also: nearly all actives have a fitted effect of over 60% in size
#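 Fluorescence read-out: pyruvate from GPT2 turnover coupled to pyruvate oxidase, HRP and Amplex Red (0.2mM ThPP, 0.2U/mL PO and HRP, 50uM Amplex final). Substrates 250uM a-KG, 2mM L-alanine; enzyme 10ng/uL; 30 min RT.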
# Active calls of the source: *; i = inactive; ? = inconclusive; . = not tested or not shown; [ ] = remark or other dose. Shown are actives, neighbours in structure and some others; about 10% of the full set was active somewhere. Unless noted, calls follow the shape of the dose curve; as a rule, active = well fitted curve in the direction sought with a large enough effect; inconclusive = small, poorly fitted or top-dose-only effect, or another doubt; inactive = no such curve, though single readings can be large; an effect the other way counts as inactive or inconclusive. % is scaled to controls: 0 for no effect and ±100 for the full control effect; potency is read from the fitted curve at half-maximal effect.
SMILES,3T3 cytotox,Luciferase inh,hNpr1 antagonist,HEK293 tox,GPT2 inhibitor
CN1Cc2ccc(NCc3ccccc3)nc2C(C)(C(=O)Nc2ccccc2)C1 (centres undefined),44.7µM*,i,-28.4%[70.6 µM],63.1µM*,-2.0%[88.5 µM]
Cc1noc(C)c1-c1cc(-c2ccc3c(c2)C(=O)NC3)cn2cncc12,12.6µM*,i,0.1%[70.6 µM],-62.9%[172 µM],0.8%[88.5 µM]
CC(C)SCC(=O)N1CCC2(CC1)CC(c1ccccc1)C(=O)N2C (centres undefined),-19.0%,i,-0.1%,-17.6%,-0.4%
Cc1noc(C)c1-c1cccc(CCOc2cnc3c(ccn3CC(=O)O)c2)c1,50.1µM*,i,-1.7%[70.6 µM],?,-13.9%[88.5 µM]
O=C(O)CCC(=O)N1Cc2ccccc2CC2(CCCN2Cc2ccccc2)C1 (centres undefined),-6.2%,.,.,-2.4%,i
O=C(NC1CCCc2c1[nH]c1ccccc21)c1ccccc1 (centres undefined),?,i,-10.5%,?,2.6%
Cc1ccc(C(=O)NC2CCN(c3ccc(F)cc3)C2=O)c(C)c1 (centres undefined),i,i,-0.8%,-4.5%,-11.1%
Cc1ccc(C2Cn3nnc(C(=O)N4CCC(C(=O)NC(C)c5ccc(F)cc5)CC4)c3CO2)cc1 (centres undefined),?,35.5µM*,4.6%,?,i
Cc1cc(C)cc(-c2ccc(CN3CCCC3C(=O)N3CCC(Cc4ccccc4)CC3)cc2)c1 (centres undefined),11.2µM*,.,.,20µM*,0.6%
O=C(NCCc1ccccc1F)c1cc(Br)cn2ccnc12,?,15.8µM*,-3.0%,?,4.6%
Cn1cccc(C(=O)N2CCC3(CC2)CN(CCOc2ccccc2)C(=O)O3)c1=O,1.5%,i,4.8%,-0.3%,0.5%
COc1ccc(C2Cn3nnc(-c4nc(-c5ccccc5)no4)c3CO2)cc1 (centres undefined),-8.8%,?,?,-2.8%,2.9%
Cc1cnccc1CN(C)Cc1cc2n(n1)CCNC2,-3.9%,i,2.6%,-1.9%,-7.3%
CNC(=O)CCn1ncc2cc(OCc3ccccc3-c3cnc(OC)nc3)ccc21,-24.1%[138 µM],?,-2.3%[70.6 µM],?,i
CC1=NS(=O)(=O)N(C)C=C1C(=O)OCc1nc(-c2cccc(F)c2)no1,-24.4%,i,?,?,i
Cc1nn(-c2ccccc2)c(C)c1[C@@H]1C=C[C@@H](NCc2ccc(F)cc2)C1,?,?,-22.7%[70.6 µM],63.1µM*,-4.9%[88.5 µM]
CCCN1C(=O)CCc2cc(NC(=O)c3ccc(C)cc3)ccc21,?,31.6µM*,-14.2%,?,-8.6%
c1ccc(C2(c3ccccc3)CCCN(Cc3cscn3)C2)cc1,?,i,-12.2%,39.8µM*,-9.8%[11.5 µM]
FC(F)(F)Oc1ccc(CNC2(Cc3cc(-c4ccccn4)on3)COC2)cc1,-21.7%[138 µM],i,-1.7%[70.6 µM],?,-13.1%[88.5 µM]
CC(C)c1ccc(CN2CC(CN[S+](=O)([O-])c3ccccc3)C3(C2)CN(c2ccccc2)C3)cc1 (centres undefined),39.8µM*,i,-4.2%,?,2.1%
COc1cccc(CNC(=O)C2Cn3cccc3C(=O)N2C)c1 (centres undefined),-19.2%,i,5.0%,i,-23.3%
CCOC(=O)c1ccc(NC(=O)Cn2nc3n(c2=O)CCCCC3)cc1,-1.7%,i,3.1%,-1.2%,2.7%
Cc1cc(Cn2cc3c4c(cccc42)[C@H](CC(C)C)N[C@H](C(=O)NC2CCCC2)C3)no1,31.6µM*,i,-0.7%[70.6 µM],39.8µM*,3.0%[88.5 µM]
COc1ccc(C(=O)N2CCC3(CC2)CC(=O)c2ccc(Cl)cc2O3)cc1,?,i,-9.7%,50.1µM*,?
Cc1cc(C)cc(-c2ccc(CN3CCCC3C(=O)N3CCN(Cc4ccccc4)CC3)cc2)c1 (centres undefined),12.6µM*,.,.,20µM*,4.3%
SMILES,3T3 cytotox,Luciferase inh,hNpr1 antagonist,HEK293 tox,GPT2 inhibitor
COc1ccc(-c2ccc(COc3ccc4c(cnn4CCC(=O)O)c3)cc2)c(Cl)c1,-18.5%[138 µM],?,-1.9%[70.6 µM],?,-1.9%[88.5 µM]
CCC(CC)C(=O)NC[C@@H]1C=C(C)[C@H](Cc2nc3ccc(C)cc3[nH]2)C[C@H]1C(C)C,?,i,-16.9%[70.6 µM],63.1µM*,i
Cc1ccc(Nc2ccnc(N3CCC(NC(=O)C(C)(C)C)CC3)n2)cc1,?,.,.,?,i
Cc1ncc(CN2CCC(C(=O)Nc3cccc(-c4cc5ccccc5[nH]4)c3)CC2)cn1,?,i,-1.4%,20µM*,i
Oc1cccc(-c2cc(C3=CCOCC3)c3cncn3c2)c1,100µM*,i,-10.8%[70.6 µM],?,?
COc1cccc(C(=O)Nc2cnc(-c3ccccc3)nc2)c1,-22.0%,i,-28.9%,?,-7.4%
O=C(Nc1cnc(-c2ccccc2)nc1)c1ccccc1C(F)(F)F,-1.7%,?,-16.4%,?,i
CCC(C)(C)NC(=O)CC1Sc2ncccc2N(CC(C)C)C1=O (centres undefined),-7.8%,i,1.2%,?,-4.7%
COc1cccc(C(=O)Nc2cc(-c3ccncc3)nn2C)c1,?,.,.,?,i
CC(C)(C)CC(=O)Nc1cnc(-c2cccc(Cl)c2)nc1,31.6µM*,0.251µM*,3.98µM*,35.5µM*,i
Cc1cccc(-c2cccc(CN3CCC(NC(=O)c4ccccc4C)CC3)c2)c1,31.6µM*,.,.,39.8µM*,i
COc1ccc(CNC(=O)[C@@H]2Cc3c[nH]c4cccc(c34)[C@H](CC(C)C)N2)cc1,44.7µM*,i,-11.9%[70.6 µM],79.4µM*,-4.0%[88.5 µM]
Cn1ccc2c(C(=O)NCC3CCC(=O)N3)nc(-c3ccccc3)cc21 (centres undefined),50.1µM*,i,-1.9%[70.6 µM],-24.2%[172 µM],3.7%[88.5 µM]
Cn1cc(-c2cnc3[nH]cc(CC(=O)NCc4ccc5c(c4)OCO5)c3c2)cn1,?,i,0.4%[70.6 µM],?,i
COc1cc(CN2CCC(C)(NC(C)=O)CC2)cc(-c2c(C)noc2C)c1,?,i,-2.6%[70.6 µM],?,-3.5%[88.5 µM]
COCC(=O)Nc1ccc(-c2noc([C@@H]3CCCN3CC(C)(C)C)n2)cn1,?,i,-21.2%[70.6 µM],100µM*,-9.2%[88.5 µM]
CN(Cc1cn(C)c2ccccc12)C1CCc2nn(CC3CC3)c(=O)n2CC1 (centres undefined),35.5µM*,i,-2.7%,31.6µM*,2.8%
c1ccc(CN2CC(CNc3cccnc3)C3(C2)CN(c2ccccc2)C3)cc1 (centres undefined),50.1µM*,i,-4.5%[70.6 µM],?,0.4%[88.5 µM]
COc1ccc(CN2Cc3[nH]cnc3C[C@H]2C(=O)NCc2ccc(C#N)cc2)c2ccccc12,79.4µM*,i,-18.6%,?,-2.0%
COCCOc1ncccc1-c1noc([C@@H]2CCCN2C2CCN(C(C)=O)CC2)n1,-1.8%[174 µM],i,3.2%[70.6 µM],-3.9%[172 µM],?

# Compound activity from PubChem.
